In the supplement of paper PMC5499739:
In all, about 16,000 sequences were measured (“Z-score”: median about -0.37, highest 2% from about 3.2 on). The sample holds the highest values, similar sequences and a random draw of the others, so the mix is not that of the screen.

test system: RBM10 RRM1-ZnF (GST-tagged construct); test: RNAcompete 7-mer binding Z-score; higher = stronger binding preference
Procedure: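 RNAcompete: 20 pmol GST-tagged RBM10 RNA-binding constructs were incubated with a designed RNA pool of about 241,000 sequences up to 41 nt (1.5 nmol) on glutathione beads for 30 min at 4 °C and washed. Bound RNAs were identified by microarray hybridisation. Each RNA 7-mer is scored by a one-sided Z-score of its enrichment, computed over probes that contain the 7-mer within longer pool sequences.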

Sequence | RNAcompete 7-mer binding Z-score
AAGGUAA | 2.97
CUUCGGC | -0.759
GGUAGAG | 3.37
CAUAAGG | 0.335
GAAGGGA | 4.52
GCUUGUC | -0.665
AUAGCAG | 0.358
UGGGGUC | 2.57
GGACGUA | 0.833
ACUAGGA | 0.719
AAAUUCA | -0.668
UAAGGGG | 3.27
GUGGUGG | 3.9
GGAGGUG | 3.72
AUACAUA | -0.269
UCGGGGA | 1.6
GGGCGGU | 2.28
CAUCCGC | -0.847
GCCGUUA | -0.607
UGGGGUA | 3.56
AGAAGAA | 1
UGACUCA | -0.48
CCAGUCC | -0.789
CGCGGGG | 2.15
ACUUAUG | -0.655
CACGGGG | 2.66

Sequence | RNAcompete 7-mer binding Z-score
UAAGGCA | 0.888
GUUGCGU | 0.257
GGGGGAC | 2.25
UGUGGGC | 2.06
GGGGUGG | 4.71
UGAAGCG | 0.608
CGGGGUC | 2.14
UUGUGGG | 2.83
GAAGGUC | 1.25
UUCCGGC | -0.649
GGAGGUU | 2.51
GCGUCAC | -0.0252
CACCUAU | -0.902
UUAAAAA | -0.444
GACUGGG | 2.42
GAGGUAA | 2.23
UCUGUGA | -0.581
AACAACC | -0.72
AGGUGGA | 3.15
GGAGGGU | 3.97
AGUAGGG | 4.16
GUGGAAG | 3.83
GGGAUUC | 1.12
UGUUUCU | -0.418
CGAAGCU | -0.691
GGAAGGU | 4.23

Sequence | RNAcompete 7-mer binding Z-score
GAUGGGU | 3.53
UCUGCAG | -0.629
AUGGGGA | 4.27
ACCCGGU | -0.415
GGGGUCA | 2.86
ACGGGGG | 3.27
CUGUUAA | -0.779
GGGUAGC | 2.73
GCUUCCC | -0.665
AUAGAGG | 1.55
UGAAUAG | 0.387
UGGGUAC | 2.69
CCUGAGG | 0.339
GAGGGAC | 2.06
ACAGAAG | 0.595
ACAUGGA | 1.7
AACGUCA | -0.574
CUACAUG | -0.591
CGGAAGC | 0.283
CCGGGGU | 2.08
GGGUGGC | 2.89
CAAGGAU | 1.36
CGGGAAU | 1.68
CGGGUAG | 2.18
AAGGGAC | 3.18
GGACAGU | 0.842

Sequence | RNAcompete 7-mer binding Z-score
UGGAAGG | 4.12
GCAGCGC | -0.178
AAGGGUC | 1.72
CCCCAAA | -0.6
CCCUGUG | -0.327
UACGAGU | -0.155
UGAACAC | -0.347
AACAGAA | -0.0447
CGGUCUU | -0.607
CAGUGAG | 0.706
UAGUUAA | -0.373
CAGGUUG | 2.04
GGUUGAG | 3.3
GGGUGGA | 4.53
UUGCCGU | -0.659
AGUUGCU | -0.334
GGGAAUG | 3.93
UGGCGUA | 0.316
CGGGAAG | 2.18
GGGUGCG | 2.96
ACGCUCG | -0.636
GCAUACU | -0.694
ACUAGUG | 0.0983
ACGGGUU | 2.65
AAGGAUG | 4.14
AUAGGGA | 2.86

Sequence | RNAcompete 7-mer binding Z-score
UCCCUUU | -0.912
AGGGACG | 2.13
UGCGGGA | 1.87
UGGAUUC | -0.0414
AGGAAGG | 4.31
CGCGUGC | -0.223
GUAGGAG | 3.43
UGUUGUC | -0.574
AGGUUGG | 3.06
GUGAGGA | 2.69
CGUCCCG | -0.594
GUUGGAA | 1.84
UUAGAGG | 1.31
CAUUCUU | -0.789
CAAGGGA | 2.42
GGGAACG | 3.67
GCGAAAA | 0.0528
AAGGGAA | 4.37
UAAGGCU | 0.183
CAUUUAC | -0.85
CGUAUGC | -0.542
AAUUGCC | -0.626
ACUACUG | -0.428
GGCUUAA | -0.0122
CCUCGCU | -0.681
UGUGCCA | -0.542

Sequence | RNAcompete 7-mer binding Z-score
CCGGGUA | 0.625
UAUACGU | -0.357
AGGUAGG | 3.53
GAGAAGG | 4.53
GGGGAAA | 3.19
UGAAGGG | 3.82
CGGCGGG | 2.07
CACAAAA | -0.581
CAAUGGG | 2.34
CCCAAUG | -0.662
ACGACAC | -0.496
CAAUGUC | -0.75
AAUCGAA | -0.181
AUGAGGC | 0.969
UGAGGGC | 2.27
GACUAAC | -0.626
GCGGGAG | 2.86
UAUAGGG | 2.69
GGGUUGG | 4.64
GGGAUGA | 4.17
UCCCUGG | -0.24
GAUGAGU | 1.06
UUUUAAC | -0.818
CGAAGGU | 1.5
AUAGAAU | -0.132
UCGGGAA | 1.33

Sequence | RNAcompete 7-mer binding Z-score
GGAGUGG | 4.84
GAUAGUC | -0.279
GCCUGCU | -0.724
CUUACCC | -0.792
CUGAGGC | -0.0155
UCUGGGA | 0.508
UAUGGGA | 2.85
UGGGGUG | 4.74
AACUUCC | -0.919
AAGGGGA | 4.47
CUCAAAU | -0.698
UGGGUAA | 2.97
GCUGGGG | 2.64
UACAGGU | 0.881
AGUGCCG | -0.11
CUACAGA | -0.636
GUCGGAA | 0.8
UAGGGUU | 3.33
GUCCGAC | -0.662
GGGGAUG | 4.52
GAAUGCU | -0.184
AAUGGAG | 3.43
AGUACAA | -0.158
GAUCCUC | -0.883
CAGAGGU | 1.25
CGAGCGG | 3.69

Sequence | RNAcompete 7-mer binding Z-score
GUCCGGA | 0.0625
AGGGUUC | 0.985
UGGGGGU | 3.87
AGGGGGG | 2.76
CGGAAAA | 0.654
AUGGAAG | 3.6
UAGCGGC | -0.132
GUUACGG | 0.859
AGGGUAU | 3.69
UAGGGUC | 1.55
AUCCGGU | -0.227
CGGUGGG | 3.2
UAAACAA | -0.392
CCAACAC | -0.5
AUCCCGG | -0.513
AGGCGCA | 0.0528
AGUGUCC | -0.604
AGAGCUG | 0.163
UUGGGGU | 3.27
UUUAGGG | 1.65
AAUGGGC | 2.5
CUGGGGU | 2.18
AAAGGAC | 2.39
CGGACGG | 1.32
UGAUGAC | -0.0512
AGGUGUU | 0.988

Sequence | RNAcompete 7-mer binding Z-score
AACGGCA | 0.42
UGUAAAG | 0.173
UUGAGGG | 3.4
GGUAGCC | 0.784
AUCGGUG | 0.894
ACAGCGA | -0.0674
GCCCGCC | -0.132
AAAGGUU | 3.12
GGACGGC | 1.19
AGAAGGA | 3.99
UUUCGUA | -0.779
UCGCGUA | -0.532
AAGGAAA | 3.36
GGGUGAU | 3.22
AACUCUA | -0.854
GUUCGAG | -0.00571
AAGGUGG | 4.39
UUGGUCA | 0.0788
GGGAGUG | 3.73
ACACGGC | -0.191
AACGGGA | 3.45
UAUGGAG | 1.67
CUAAGAA | -0.331
GAAGGUU | 2.87
CACUAGC | -0.633
AUUGGGU | 2.9

Sequence | RNAcompete 7-mer binding Z-score
UGCGGGU | 2.92
GCAGGGA | 2.92
GGUGGGC | 3.3
GGUGGUG | 3.56
UCGGGAG | 1.12
GGGGGGA | 3.3
UCUCCCC | -0.587
CGCCUAA | -0.694
AAGGGGC | 3.13
UAGGGAC | 1.79
GUGGGUA | 3.53
GAGGCAC | 0.628
AUGACGG | 1.39
CAGCGUC | -0.623
UGAAGGU | 2.57
GAGGGUG | 3.75
CUAAUUG | -0.617
UUGGGAC | 1.58
UAGCGAU | -0.194
GUGGGUG | 4.14
UCUUAUC | -0.86
UUGCAGA | -0.171
CGGCGGA | 0.862
UCUAUAC | -0.821
GAGCGAG | 3.42
GGAGCGC | 1.27

Sequence | RNAcompete 7-mer binding Z-score
GGGUGUA | 3.43
GGGUUAG | 4.38
CACGCGC | -0.366
ACGGGAA | 3.12
CAGUAUU | -0.646
GGCUUAG | 0.527
GGCUCAU | -0.318
ACUCUUU | -0.844
GAAGGGU | 4.19
GCCCAUA | -0.805
CGAACGG | 1.21
AGAUGAG | 1.43
AGGUGUA | 1.74
GGCGGGC | 2.11
UGCCUCC | -0.506
CCACUAC | -0.623
GAAGGUA | 3.84
UCCAGUU | -0.639
UGUGGAG | 2.62
AUGUAAG | 0.397
AUGUGGA | 2.27
CGAGGUU | 0.846
GAAGUUA | 0.309
GGUCGGU | 1.24
CAUAAGA | -0.513
AAAAGGG | 3.8

Sequence | RNAcompete 7-mer binding Z-score
UGGUGGU | 2.8
AAACCAC | -0.519
UGUACUA | -0.415
UGACAGG | 2.13
GGAGAGG | 3.41
UAUUGGC | -0.201
AGGGAUC | 1.02
GUCUCAU | -0.642
GAGGAAG | 3.26
GAUAAGU | 0.313
GGGGAAU | 3.41
AAGGGCG | 3
GCAAGGG | 3.46
CGGGGGA | 3.17
UUGGGGA | 2.82
AGGUGAU | 1.8
GAGGAGA | 1.69
CACCUUG | -0.516
AGUCUAC | -0.584
CGUUCUA | -0.811
AGUGGAU | 2.35
CAGCGCG | -0.324
AUAGGCA | 0.686
GCGUAGC | -0.0155
GUAGGAC | 1.4
GAGGGUC | 1.44

Sequence | RNAcompete 7-mer binding Z-score
ACCGUAU | -0.746
CCGGAGC | 0.0625
CUGGGGA | 1.76
UUUUGAU | -0.629
CGUGGGC | 1.85
CGCGGGA | 1.05
AUAAAGU | -0.155
UGGGGCA | 3.56
ACUUGCU | -0.74
AGGGUAC | 2.1
CUCAAUA | -0.802
AGAGCGG | 1.43
GCGUGGG | 3.53
AGCUGGA | 0.8
UGAAGGA | 2.99
AGAAGGC | 0.699
GUCAGCU | -0.425
AUGGUGG | 3.82
GGAAUGU | 1.94
GUGGAGU | 2.67
UGGGUUG | 3.04
CAGGGUU | 2.15
CACGCAA | -0.464
GGCCGAG | 0.462
GGGUAAC | 2.4
UUGGUUC | -0.344

Sequence | RNAcompete 7-mer binding Z-score
CCGAAGC | -0.61
UGGUGGG | 4.74
GGGUGGU | 4.8
AACGACU | -0.457
GGGUGUG | 3.76
GAGUGGA | 3.26
CGGUUGA | 1.01
UACAAGA | -0.295
UUGCACU | -0.639
CGGGAUA | 1.56
GUGGAAC | 1.61
UAAGGGU | 3.44
UAUAAUA | -0.412
GGAUUGG | 3.79
GUGGGGA | 4.7
GGAUGUG | 3.43
GCAAGGA | 2.4
UCUGACG | -0.535
UCGAAGC | -0.36
UUGGUGU | 1.51
ACCGGGU | 0.631
CGUGAGG | 1.35
AUGGGCA | 2.11
GCAAGGU | 1.94
GGUUUGG | 3.62
UGACCAC | -0.49

Sequence | RNAcompete 7-mer binding Z-score
UAUGGCG | 0.537
UGUUAUC | -0.457
AUGGGCU | 1.6
CGUAAAG | -0.116
AUACAAU | -0.539
AGAGAAG | 1.63
GUAAGGA | 2.67
AGGAUCC | -0.34
CGUGGAA | 1.19
GGUUAGC | 1.12
UUACGCU | -0.5
CGGAGGU | 2.41
GUCUGAC | -0.529
